The campaign covered roughly 1,600 compounds. About 20 (1%) were called active. This is one part of a sample in which actives are shown more often than they occur.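 How the source made its calls: active means ratio of uncleaved NAD to its breakdown product ADP-ribose above 4, meaning the enzyme was inhibited; inactive means the rest.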
Biological target: NAD(+) hydrolase SARM1 (Homo sapiens) (UniProt Q6SZW1)
Assay: inhibition of SAM-TIR NAD hydrolysis to ADPR – cell lysate, HPLC readout, primary screen (AID 1508615);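 further: substrate NAD at 5 µM with 60 min at 37 °C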
Settings: HEK293T SAM-TIR lysate, NAD/ADPR ratio by HPLC; at 5 µM; active compounds read high

Chain of NAD(+) hydrolase SARM1 (Homo sapiens) (Q6SZW1 whole entry, looked up): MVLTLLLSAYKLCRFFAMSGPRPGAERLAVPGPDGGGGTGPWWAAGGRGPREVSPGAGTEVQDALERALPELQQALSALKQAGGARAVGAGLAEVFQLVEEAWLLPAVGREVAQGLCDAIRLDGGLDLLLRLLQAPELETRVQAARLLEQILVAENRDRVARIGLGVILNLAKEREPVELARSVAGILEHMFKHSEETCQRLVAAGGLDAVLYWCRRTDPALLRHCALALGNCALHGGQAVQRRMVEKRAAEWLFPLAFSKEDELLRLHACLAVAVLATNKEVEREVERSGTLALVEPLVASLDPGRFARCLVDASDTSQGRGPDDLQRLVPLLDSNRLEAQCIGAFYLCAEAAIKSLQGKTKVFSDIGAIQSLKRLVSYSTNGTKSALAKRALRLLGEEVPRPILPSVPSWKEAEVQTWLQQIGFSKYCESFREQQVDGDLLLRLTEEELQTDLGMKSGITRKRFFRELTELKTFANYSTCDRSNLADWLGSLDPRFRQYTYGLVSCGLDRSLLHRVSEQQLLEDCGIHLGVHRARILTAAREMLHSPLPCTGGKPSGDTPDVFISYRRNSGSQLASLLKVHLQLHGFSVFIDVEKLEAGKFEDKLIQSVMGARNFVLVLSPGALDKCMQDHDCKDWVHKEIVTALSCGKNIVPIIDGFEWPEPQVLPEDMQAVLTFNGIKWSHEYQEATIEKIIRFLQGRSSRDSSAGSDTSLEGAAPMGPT

SMILES | NAD/ADPR ratio
O=C1NC(=O)C(=Cc2ccc3ccccc3c2)C(=O)N1 | 3 (inactive)
COC12C(COC(N)=O)C3=C(C(=O)C(C)=C(N)C3=O)N1CC1C2N1C (stereo not given) | 3 (inactive)
CC1=CC(O)C(O)C2(C)C1CC1OC(=O)C(O)C3C(C)C(O)C4(O)OCC13C42 (stereo not given) | 3 (inactive)
COc1cc(C=C2C(=O)NC(=O)NC2=O)ccc1O | 3 (inactive)
CCN(CC)c1ccc(C=C2C(=O)NC(=S)NC2=O)cc1 | 5.3 (active)
O=C1CCC2(O)[C@@H]3Cc4ccc(O)c5c4[C@]2(CCN3Cc2ccoc2)C1O5 (stereo not given in full) | 3 (inactive)
COC(=O)c1nc(-c2ccc3c(n2)C(=O)C(N)=C(OC)C3=O)c(N)c(-c2ccc(OC)c(OC)c2O)c1C | 3 (inactive)
N#CC12CNCC1CN=N2 (stereo not given) | 3 (inactive)
CC1=C(O)C(=O)C=C2C1=CC=C1[C@@]2(C)CC[C@@]2(C)[C@@H]3C[C@](C)(C(=O)O)CC[C@]3(C)CC[C@]12C | 12.8 (active)
NC(=O)c1ccc(C(=O)Nc2ccc([As](=O)(O)O)cc2)cc1 | 3 (inactive)

From PubChem BioAssay AID1508615 (Milbrandt Lab, Department of Genetics, Washington …, 2020)
